From PubChem BioAssay
An excerpt weighted towards active compounds, which were near 4.3% of everything screened.
ADAM17 inh: inhibits human ADAM17 | P78536 | 370,000 compounds, 0.83% hits | AID 720648 | inhibition, % at 6.95 µM | recombinant ADAM17, EDANS/DABCYL FRET peptide cleavage;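 active = inhibition above the mean of compounds lying between control limits plus 3 SD, set per campaign, cut at about 8.5% in these data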;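 also: 0% = DMSO-only wells as the low control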
ADAM10 inh: ADAM10 inhibition, QFRET primary screen; AID 720582; 370,000 compounds, 0.62% hits; O14672; recombinant ADAM10, EDANS/DABCYL FRET peptide cleavage, 3 h; inhibition, % at 7 µM;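 active = inhibition above a per-campaign cutoff equal to the mean of compounds falling between control-based bounds plus 3 SD, cut at about 20% in these data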;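 also: 0% = DMSO wells while the 100% control is not disclosed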
GRIN3A LBD mod: modulates the human NR3A ligand-binding domain; NR3A LBD differential scanning fluorimetry, Tm shift; 0% = protein alone, 100% = glycine-bound protein; Tm shift relative to glycine control, % at 25 µM; 340,000 compounds, 2.5% hits;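 active = melting temperature shift of at least 10% of the positive control shift, at one fixed dose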
sPLA2-III inh: Blocks human group III sPLA2 activity. Q9NZ20. QFRET BODIPY PC-A2 liposome hydrolysis, fluorescence. inhibition, % at 12.2 µM. 370,000 compounds, 0.56% hits. AID 743126;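 active = inhibition above mean plus 3 SD of compounds lying within the high and low control bounds, cut at about 19% in these data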;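 also: 0% = median of test compound wells and 100% = no enzyme DMSO wells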
FAS TE block: inhibitors of human fatty acid synthase thioesterase domain | P49327 | recombinant FAS-TE, OMFH fluorogenic substrate, fluorescence endpoint | inhibition, % at 15 µM | 360,000 compounds, 0.67% hits | AID 602261;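 active = compounds whose normalised, plate-corrected inhibition of enzyme fluorescence in the single-dose primary screen is 50% or more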;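 also: 0% = DMSO with enzyme and 100% = substrate without enzyme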
Target sequence (P49327 whole entry, looked up, the tested form may be a part): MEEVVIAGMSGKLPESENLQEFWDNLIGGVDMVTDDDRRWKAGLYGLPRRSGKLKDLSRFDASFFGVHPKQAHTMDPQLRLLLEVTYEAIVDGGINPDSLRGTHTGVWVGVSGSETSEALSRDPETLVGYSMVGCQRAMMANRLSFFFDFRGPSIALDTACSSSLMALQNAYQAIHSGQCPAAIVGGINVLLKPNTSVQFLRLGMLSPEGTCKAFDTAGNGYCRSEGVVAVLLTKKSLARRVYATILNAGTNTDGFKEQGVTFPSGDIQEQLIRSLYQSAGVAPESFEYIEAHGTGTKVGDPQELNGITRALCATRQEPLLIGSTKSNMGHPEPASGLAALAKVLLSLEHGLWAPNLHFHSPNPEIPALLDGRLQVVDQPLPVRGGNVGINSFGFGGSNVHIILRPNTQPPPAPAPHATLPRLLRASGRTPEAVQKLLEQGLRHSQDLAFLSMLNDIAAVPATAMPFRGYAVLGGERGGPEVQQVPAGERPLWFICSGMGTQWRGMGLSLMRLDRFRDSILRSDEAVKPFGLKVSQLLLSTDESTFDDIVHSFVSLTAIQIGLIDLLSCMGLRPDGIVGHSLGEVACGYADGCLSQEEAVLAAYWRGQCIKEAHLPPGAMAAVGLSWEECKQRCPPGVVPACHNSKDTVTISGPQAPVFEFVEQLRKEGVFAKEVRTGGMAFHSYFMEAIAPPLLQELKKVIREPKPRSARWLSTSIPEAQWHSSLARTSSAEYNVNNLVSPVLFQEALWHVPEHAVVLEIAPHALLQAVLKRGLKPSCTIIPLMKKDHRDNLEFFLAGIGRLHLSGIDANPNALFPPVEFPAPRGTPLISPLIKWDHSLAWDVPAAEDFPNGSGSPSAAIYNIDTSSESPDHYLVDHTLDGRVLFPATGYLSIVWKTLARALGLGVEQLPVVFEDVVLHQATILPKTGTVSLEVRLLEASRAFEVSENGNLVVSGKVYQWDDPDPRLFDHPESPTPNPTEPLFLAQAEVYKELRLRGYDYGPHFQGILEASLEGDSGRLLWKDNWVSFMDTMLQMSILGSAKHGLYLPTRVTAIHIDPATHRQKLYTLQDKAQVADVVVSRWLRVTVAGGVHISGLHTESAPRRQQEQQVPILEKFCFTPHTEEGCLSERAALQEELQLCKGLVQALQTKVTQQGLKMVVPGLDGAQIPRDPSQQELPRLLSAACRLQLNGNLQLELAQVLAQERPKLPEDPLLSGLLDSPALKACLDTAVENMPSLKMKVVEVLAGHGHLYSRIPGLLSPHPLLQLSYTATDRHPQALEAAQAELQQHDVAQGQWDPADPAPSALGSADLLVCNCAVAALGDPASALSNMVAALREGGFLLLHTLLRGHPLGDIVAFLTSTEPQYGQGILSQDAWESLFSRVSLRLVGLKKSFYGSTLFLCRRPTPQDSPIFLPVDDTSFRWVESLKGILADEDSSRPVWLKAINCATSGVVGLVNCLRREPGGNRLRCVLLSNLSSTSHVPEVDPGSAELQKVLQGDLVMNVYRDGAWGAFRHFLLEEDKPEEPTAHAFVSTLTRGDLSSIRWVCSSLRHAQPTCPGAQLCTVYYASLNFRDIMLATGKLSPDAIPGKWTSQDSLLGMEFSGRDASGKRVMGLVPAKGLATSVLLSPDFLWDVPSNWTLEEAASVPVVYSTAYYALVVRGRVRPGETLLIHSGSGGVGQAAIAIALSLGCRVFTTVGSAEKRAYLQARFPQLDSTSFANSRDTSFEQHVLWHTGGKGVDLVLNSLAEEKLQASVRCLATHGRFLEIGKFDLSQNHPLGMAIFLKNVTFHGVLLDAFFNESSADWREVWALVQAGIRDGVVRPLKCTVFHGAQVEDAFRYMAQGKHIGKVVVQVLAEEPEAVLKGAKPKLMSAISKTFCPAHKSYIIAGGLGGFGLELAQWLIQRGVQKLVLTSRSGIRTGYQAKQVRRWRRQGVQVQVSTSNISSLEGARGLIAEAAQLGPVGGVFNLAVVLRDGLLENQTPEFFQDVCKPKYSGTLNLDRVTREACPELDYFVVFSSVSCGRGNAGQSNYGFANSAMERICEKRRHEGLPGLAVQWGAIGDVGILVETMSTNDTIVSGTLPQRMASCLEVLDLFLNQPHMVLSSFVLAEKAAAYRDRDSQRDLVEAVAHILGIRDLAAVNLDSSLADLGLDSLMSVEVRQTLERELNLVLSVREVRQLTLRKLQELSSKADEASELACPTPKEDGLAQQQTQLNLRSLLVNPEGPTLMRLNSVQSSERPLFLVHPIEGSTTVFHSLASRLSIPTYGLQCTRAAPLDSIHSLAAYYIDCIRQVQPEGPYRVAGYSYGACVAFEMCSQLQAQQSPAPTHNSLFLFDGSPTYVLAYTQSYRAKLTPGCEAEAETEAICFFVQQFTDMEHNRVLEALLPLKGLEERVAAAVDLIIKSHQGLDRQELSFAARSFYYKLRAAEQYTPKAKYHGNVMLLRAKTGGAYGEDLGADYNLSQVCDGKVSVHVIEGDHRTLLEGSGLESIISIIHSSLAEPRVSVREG
* hit, by the source's call; i = inactive; . = not tested or not shown.

SMILES | ADAM17 inh | ADAM10 inh | GRIN3A LBD mod | sPLA2-III inh | FAS TE block
O=C(NC(Cc1ccccc1)C(=O)O)/C(=C\c1ccc(Cl)cc1)NC(=O)c1ccccc1 (configuration not stated) | -1 | -10 | -2 | 3 | -2
Cc1cc(S(=O)(=O)N2CCOCC2)ccc1OCC(=O)Nc1cccc(F)c1 | 2 | 7 | 37* | -13 | 2
O=C(Nc1ccc(F)cc1)OCc1cn(Cc2ccc(F)c(F)c2)nn1 | 2 | 6 | . | -6 | .
CNc1oc(-c2ccccc2F)nc1S(=O)(=O)c1ccc(C)cc1 | -2 | 0 | 13* | -5 | 8
CCOc1ccc2nc(NC(=O)/C=C/c3ccc4c(c3)OCO4)sc2c1 | -4 | -9 | 35* | 5 | -7
N#Cc1c(SCC(=O)Nc2ccccc2)nsc1SCC(=O)Nc1ccccc1 | -1 | -5 | 15* | 15 | 10
COc1ccc(/C=N/OC(=O)Nc2ccc(Cl)cc2)c(OC)c1 | 2 | 2 | 10* | -7 | 11
Cc1cccc(/C=N/NC(=O)c2cc(-c3cccnc3)nc3ccccc23)c1 | -1 | 3 | 1 | 2 | -1
COc1ccc2c(c1)OC[C@H]1[C@H]2N2C(=O)CN(C)C(=O)[C@@]2(C)[C@H]1c1ccccc1 | -6 | -2 | -2 | 0 | -7
Nc1nc(SCC(=O)Nc2ccc(OC(F)(F)F)cc2)[nH]c(=O)c1NC(=O)c1ccc(Br)o1 | 5 | 10 | 17* | 9 | 0
COc1ccccc1NC(=O)c1ccc(C)c(S(=O)(=O)N2CCCCC2)c1 | 7 | 14 | 2 | -16 | 19
CCOc1ccc(S(=O)(=O)N2c3ccccc3CC2C)cc1 (configuration not stated) | -2 | 4 | 14* | -1 | 20
O=C(OCC#CCSc1nnc(-c2cccc3ncccc23)o1)c1ccc(F)cc1 | -6 | -22 | . | 1 | .
COc1ccc(S(=O)(=O)N2CCC(C(=O)NCCc3ccc(OC)c(OC)c3)CC2)cc1 | -1 | -6 | . | -1 | -4
COc1ccc(Cl)cc1Cn1c(C)c(C(=O)NCc2cccc(Cl)c2)sc1=O | 10* | 14 | . | -13 | 33
COc1cc(NC(=S)NC(=O)c2ccccc2F)ccc1NC(=O)c1cccs1 | 1 | 7 | -5 | 0 | 15
COc1ccc(C2C(C(=O)N3CCN(C=O)CC3)CC(=O)N2c2ccc(OC)cc2)cc1 (configuration not stated) | -2 | -3 | . | 6 | .
COc1cccc(OC)c1C(=O)Nc1ccc2c(c1)Cc1ccccc1-2 | -2 | -1 | -3 | 0 | 11
Cc1cc(NS(=O)(=O)c2ccc(NC(=O)CSc3nnc(-c4ccccn4)n3-c3ccccc3)cc2)nc(C)n1 | -1 | -3 | . | -19 | .
O=S1(=O)c2c(cccc2N2CC[C@@H](O)C2)OCCCN1C1CC1 | -6 | -14 | . | 2 | .
COc1ccc(C(N)=O)c(OCC(=O)Nc2cc(C)on2)c1 | -5 | -12 | 15* | 16 | -7
CCCOc1ccc(-c2csc(NC(=O)CN3C(=O)CCC3=O)n2)cc1 | -1 | 5 | 36* | -9 | -5
COc1c(CC=C(C)C)cc(C2CC(=O)c3c(O)cc(O)cc3O2)c(CC=C(C)C)c1O (configuration not stated) | . | . | 22* | . | .
O=C(CC1Nc2ccccc2NC1=O)Nc1cc(Cl)cc(Cl)c1 (configuration not stated) | -8 | -22 | 29* | 4 | 17
CCCCCCn1c(=O)c(Cc2ccccc2)c(O)c2ccccc21 | -3 | -15 | -7 | 4 | -2
SMILES | ADAM17 inh | ADAM10 inh | GRIN3A LBD mod | sPLA2-III inh | FAS TE block
COc1cccc(NC(=O)c2cccc(C(=O)Nc3cccc(OC)c3)c2)c1 | -2 | 15 | 3 | -6 | 0
CSc1nnc2c(n1)C[C@H](c1ccccc1)[C@@H](C)[C@@H](C(=O)N1CCCC1)C2 | 0 | -7 | . | 8 | .
CC/C(=N\NC(=O)CNC(=O)/C=C/c1ccco1)c1ccccc1 | -5 | 8 | 0 | -6 | -3
COc1cccc(C(=O)N[C@H](C(=O)N2CCC[C@H]2C(=O)NCc2ccccc2)c2ccccc2)c1 | -4 | 0 | . | 0 | .
CCOC(=O)CSc1nc2ccc(Nc3nc(N4CCOCC4)nc(N4CCOCC4)n3)cc2s1 | 5 | 4 | -1 | -1 | 54*
O=C(NCCN1C(=O)S/C(=C\c2ccc(Cl)c(Cl)c2)C1=O)c1cnccn1 | -2 | 0 | 2 | 1 | 3
O=[N+]([O-])c1ccc(Nc2nc(N/N=C/c3cccc(F)c3)nc(N3CCCC3)n2)cc1 | 0 | 6 | 25* | -1 | 7
CCCn1c(CN(C)Cc2ccccc2)nc2c1c(=O)n(C)c(=O)n2C | 0 | 4 | 0 | 4 | -4
Cc1ccc(-c2nnc(SCC(=O)Nc3ccc(Oc4ccccc4)cc3)n2-c2ccc(Cl)cc2)cc1 | 3 | 3 | . | 0 | .
O=C(Nc1ccc2c(c1)Cc1ccccc1-2)c1cccnc1 | 2 | 12 | 21* | -9 | 2
O=C(Nc1ccccc1)c1cc(S(=O)(=O)N2CCOCC2)cs1 | -5 | 0 | 1 | 2 | -5
C=CC[C@@H](CC(=O)N(CCO)Cc1ccccc1)C(=O)N[C@@H](COC(=O)[C@H](CC=C)CC(=O)OC(C)(C)C)Cc1c[nH]c2ccccc12 | 22* | 35* | -9 | -50 | 17
Nc1c(-c2cccc(Cl)c2)cnn1-c1cccc(C(F)(F)F)c1 | 8.6* | 19 | -11 | 3 | 36
CCCC1CCC2(CC1)CCC2OC(=S)Nc1ccccc1 (configuration not stated) | -3 | -6 | . | -3 | .
CC(C)(C)C(=O)CSc1nnc(SCc2cccc3ccccc23)s1 | 5 | 5 | . | -72 | .
Cc1ccc(OCC(C)CN2CCC(C(O)(c3ccccc3)c3ccccc3)CC2)cc1 (configuration not stated) | 0 | -2 | . | -14 | .
NC(=O)c1ccsc1NC(=O)COC(=O)c1cc(Cl)ccc1O | -21 | -43 | 19* | 6 | -5
Cc1cccc(NC(=O)NNC(=O)c2sccc2-n2cccc2)c1 | 2 | 3 | 13* | -12 | -4
Cc1cccc(-c2cccc3c4c([nH]c23)[C@@H]2C[C@H](N(C)C(=O)NC3CCCCC3)[C@H]([C@H](C)O)C(=O)N2CC4)c1 | -23 | -61 | . | -31 | .
COc1ccc(NC(=O)c2ccc(S(=O)(=O)N(C)C)cc2)cc1OC | 1 | 3 | 20* | -6 | -10
Cc1cc2nc3n(c2cc1C)CC1CC(C(=O)NCCc2cccs2)N(C)C31 (configuration not stated) | -4 | -1 | 13* | 8 | -7
COc1ccc(NC(=O)c2cccc(OC(F)F)c2)cc1Cl | 1 | 5 | 31* | -10 | 18
COc1ccc(C(=O)NNC(=O)c2ccc3ccccc3c2O)cc1 | -8 | -22 | -9 | -2 | 7
O=[N+]([O-])c1cccc(-c2ccc(/C=N/NC(=S)Nc3cccc(F)c3)o2)c1 | 1 | 1 | 28* | 10 | 24
COC(=O)/C=C1\SC(=NC(=O)c2cccc([N+](=O)[O-])c2)NC1=O | -3 | -4 | 13* | 0 | -1
O=C(OCc1ccccc1)/C(=C/c1ccccc1Cl)NC(=O)c1ccco1 | 6 | 12 | 15* | -2 | 15
O=C(N/N=C/c1ccc2c(c1)OCO2)c1ccc2c(c1)OCCO2 | -3 | -8 | 3 | -1 | -8
CS(=O)(=O)N(CC(=O)Nc1ccc(CC#N)cc1)c1ccc(C23CC4CC(CC(C4)C2)C3)cc1 | -4 | -3 | 26* | -7 | 41
COC(=O)C1=C(C)N(CC(C)C)C(=S)NC1c1cccc(Br)c1 (configuration not stated) | 2 | 10 | . | 9 | .
O=C(OCc1cn(Cc2cc(F)ccc2F)nn1)N1CCOCC1 | -4 | -4 | . | -1 | .
